Shown is part of a subset that was picked to be rich in hits.
VCAM1 pot: TNF alpha stimulated VCAM1 expression potentiation; HUVEC TNFa-stimulated VCAM-1 immunofluorescence, high-content imaging; scaled per plate to unstimulated/TNFa-only wells; activation, % at 2 µM; actives 0.19% (n = 93,000); AID 808;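 active means activation above the screen mean plus 3 SD, with well images confirming the hit on visual review, cut at about 28% in these data, passing the limit was not always enough; inconclusive means activation above that limit but images do not confirm it; inactive means activation not above that limit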;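 further: signal is the number of cytoplasmic VCAM-1 stained grains per positive cell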
VCAM1 pot confirm: potentiators of TNFa-induced VCAM1 expression, confirmation, imaging, HUVEC, triplicate retest | AID 1034 | shares compounds with VCAM1 pot | HUVEC TNFa-stimulated VCAM-1 immunofluorescence imaging | activation, % at 2 µM | 230 tested, under 10 active;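 active means activation above 30% in triplicate retests at 2 µM, then confirmed by visual review of the well images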
Numbers stand for hits; i = inactive; ? = inconclusive.

SMILES	VCAM1 pot	others
CC(C)NC(=O)CSc1nnc(-c2ccc(C(C)(C)C)cc2)n1C	?	VCAM1 pot confirm=i
COc1ccccc1N1CCN(C(=O)CSc2ccc3c(C)cc(C)nc3n2)CC1	i
Cc1ccc(OCCSc2nnc(-c3cccs3)n2C)cc1	i
CCCc1[nH]nc2c1C(c1ccc(OC)c(CSC3=NCCS3)c1)C(C#N)=C(N)O2 (stereo not drawn)	i
CCc1c(C)nc(SC)n(CC#N)c1=O	i
COc1ccccc1OCC(=O)Nc1ccc(C(N)=O)cc1	50.7	VCAM1 pot confirm=i
Cn1c(SCC(=O)Nc2nccs2)nnc1-c1ccncc1	i
Cc1c(Cl)cccc1-n1ccnc1SCC(=O)O	i
CCOC(=O)c1ccc(NC(=O)CSc2nnc(COc3ccccc3)n2C)cc1	i
COC(=O)C1=C(O)C(C(=O)OC)C(c2ccc(C)cc2)C(C#N)(C#N)C1c1ccc(C)cc1 (stereo not drawn)	i
O=C(/C=C(\c1ccc(Cl)cc1)n1cncn1)c1ccc(Cl)cc1	i
CCOC(=O)C1CCCN(S(=O)(=O)c2ccc(F)c(C(=O)Nc3ccc(F)c(F)c3)c2)C1 (stereo not drawn)	i
CCOC(=O)CSc1nc(C2CC2)cc(-c2ccc(F)cc2)c1C#N	i
COC(=O)c1c(NC(=S)Nc2ccccc2Cl)sc(C)c1C	i
COCCSc1ccccc1C(=O)NCC1CCCO1 (stereo not drawn)	?	VCAM1 pot confirm=i
COC(=O)c1cc(C#N)c(Oc2ccc(F)cc2)nc1C	i
Cc1ccccc1Cn1c(=O)c2c(nc3n2CCCN3Cc2ccccc2)n(C)c1=O	i
Cc1nc2ccc(F)cc2cc1C(=O)NCC1CCCO1 (stereo not drawn)	i
CC(C)(C)C(=O)Nc1ccccc1N1CCN(C(=O)c2ccc(Cl)cc2)CC1	i
COc1ccc(C(=O)c2ccc(N(C)C)cc2)c2ccccc12	i
CCCCN(CCCNC(=O)c1c(C)cc(=O)oc1C)c1ccccc1	39.5	VCAM1 pot confirm=i
COc1cccc(-c2ccc(-c3noc(-c4cccs4)n3)c(OC)n2)c1	i
CCc1nc(SCC(=O)c2cccs2)c2oc3ccccc3c2n1	28	VCAM1 pot confirm=i
O=C(Oc1csc(=S)n1C(=O)c1ccccc1)c1ccccc1	i
O=C(c1ccc2c(c1)[nH]c(=S)n1c3ccccc3nc21)N1CCN(c2ncccn2)CC1	i
SMILES	VCAM1 pot	others
Cc1nnc(Nc2ccc3c(c2)ncn3C)c2ccccc12	i
O=C(Cc1ccccc1)Nc1ccc2oc(-c3cccnc3)nc2c1	i
Cc1nc(N2CCN(C(=O)c3ccc(Cl)cc3)CC2)c(C#N)c2c1COC(C)(C)C2	50	VCAM1 pot confirm=i
Nc1cc(-c2ccccc2)nn1Cc1ccc(Cl)cc1	i
Clc1ccc2nc(C3CCN(Cc4nnnn4C4CCCCC4)CC3)[nH]c2c1	60	VCAM1 pot confirm=i
Cn1nc(-c2ccc(C(=O)N3CCN(c4ccccc4)CC3)cc2)c2ccccc2c1=O	i
Cc1ccc(S(=O)(=O)N2CCN(S(C)(=O)=O)CC2)cc1	i
CCOC(=O)c1cccc(NC(=O)CN2C(=O)C3C4C=CC(C4)C3C2=O)c1 (stereo not drawn)	i
O=C(CN1CCC(c2nc3ccccc3[nH]2)CC1)NCc1ccc2c(c1)OCO2	i
CCCCOCCCNC(=O)c1cccs1	i
CCOC(=O)C1(P(=O)(c2ccc(Cl)cc2)c2ccc(Cl)cc2)CCC1	i
Nc1sccc1C(=O)c1ccccc1	66	VCAM1 pot confirm=i
C=CCn1c(CCNC(=O)c2ccccc2F)nnc1SCC(=O)Nc1nc(C)cs1	i
Cc1cccc(-c2nnc(-c3cccc(NC(=O)Cc4cccs4)c3)o2)c1	i
NC(=O)c1ccccc1N=Cc1ccccn1	40	VCAM1 pot confirm=i
CC1(C)Cc2c(sc(NC(=O)c3ccc(Br)o3)c2C#N)CO1	i
NC(=O)C1CCN(C(=O)CSc2nc3ccccc3o2)CC1	i
COc1ccc(CNC(=O)C2CCCN(S(=O)(=O)c3cnc[nH]3)C2)cc1 (stereo not drawn)	i
COC(=O)CSCC(=O)Nc1cc2c(cc1C(C)=O)OCO2	i
COCCn1c(SCC(=O)Nc2nnc(C)s2)nnc1-c1c[nH]c2ccccc12	i
O=C1CN=C(Nc2cccc(C(F)(F)F)c2)N1C1CCCC1	i
Cn1c(-c2ccccc2O)cc2ccccc21	i
COc1cc(CN2CCC(C(=O)NC3CCCC3)CC2)ccc1O	i
O=C(CCCOc1ccccc1)Nc1ccc2c(c1)OCCO2	i
CN1CCN(S(=O)(=O)c2ccc(Sc3nnc(-c4cccs4)n3-c3ccccc3)nc2)CC1	58.7	VCAM1 pot confirm=i
SMILES	VCAM1 pot	others
CCCCCCOC(=O)c1ccccc1NC(=O)/C=C/C(=O)O	i
O=S(=O)(CCc1nc2ccccc2s1)c1ccc2ccccc2c1	i
Cc1cc(C)c(OCC(=O)Nc2cccc(O)c2)cc1C	i
COc1cccc(N2CCN(Cc3nc(N)nc(N4CCCc5ccccc54)n3)CC2)c1	i
CC1CCCC(NC(=S)Nc2ccc(SC(F)F)cc2)C1C (stereo not drawn)	i
CCc1ccc(C(=O)COC(=O)c2cccc(N3C(=O)c4c(C)nc5ccccc5c4C3=O)c2)cc1	i
COc1nc(Nc2ccc(C(C)C)cc2)nc(OC)n1	46.8	VCAM1 pot confirm=i
O=C(NCc1ccco1)c1ccccc1F	i
CCn1c(SCC(=O)N2CCN(c3ccccc3)CC2)nnc1-c1c[nH]c2ccccc12	i
CCOC(=O)c1cnn(-c2cc(C)c3ccccc3n2)c1N	i
Cc1nn(-c2ccc3nnc(Br)n3n2)c(C)c1Br	i
Cc1ccccc1C(=O)c1c[nH]c(C(=O)NCC2CCCO2)c1 (stereo not drawn)	i
O=C(CC1NC2CCCCC2NC1=O)Nc1cccc(C(F)(F)F)c1 (stereo not drawn)	i
COC(=O)c1cccc(NC(=O)C2C3CCC(C3)C2C(=O)O)c1 (stereo not drawn)	i
CCOC(=O)c1ccc(NC(=O)COc2cc(=O)n(CC)c3ccccc23)cc1	i
CCCSc1ncnc2c1oc1ccccc12	i
CCC1=NC(c2ccccc2Cl)N(O)C1(C)C (stereo not drawn)	i
O=C(CSc1nnnn1-c1ccccc1Cl)Nc1ccc2c(c1)OCCO2	i
Cc1ccc(OCC(=O)NCc2ccco2)cc1C	i
CC(C)(C)Nc1nc(NCc2cccnc2)nc(N2CCOCC2)n1	i
CNc1nc(OCCNC(=O)Nc2ccccc2)nc(N2CCOCC2)n1	i
c1cncc(-c2nc(-c3ccc4c(c3)OCO4)cs2)c1	i
NC(=O)c1ccccc1OCCOCCOCCOc1ccccc1C(N)=O	i
Cc1[nH]n(-c2ccc([N+](=O)[O-])cc2)c(=O)c1C=NCCN1CCN(C(=O)c2cccc(F)c2)CC1	i
Cc1ccc(-n2nnnc2-c2cnc(-c3cccnc3)nc2C(F)(F)F)cc1	52	VCAM1 pot confirm=i
SMILES	VCAM1 pot	others
CCOC(=O)c1cccc(NC(=O)C(C)N2C(=O)c3ccccc3C2=O)c1 (stereo not drawn)	36.2	VCAM1 pot confirm=i
CC1=[N+]([O-])C(C)(C)C(C)N(O)C1=O (stereo not drawn)	i
CCOc1ccc(-c2nc(-c3cccnc3)no2)cc1	i
O=C(Nc1ccc(-c2nc3cc(Cl)ccc3o2)cc1)C1CCCO1 (stereo not drawn)	i
Cc1nc2sc(C(c3cccc(F)c3)N3CCCC(C)C3)c(O)n2n1 (stereo not drawn)	i
COCCn1c(C23CC4CC(CC(C4)C2)C3)n[nH]c1=S	i
O=c1c(C=Nc2ccc(Cl)cc2)c[nH]n1-c1cccc(Cl)n1	i
COc1ccc(Br)cc1-c1noc(-c2ccccc2)n1	i
CSC1=C(C#N)C(c2ccc(C)s2)CC(=O)N1 (stereo not drawn)	i
O=C(O)C1CC=CCC1C(=O)N1CCCC1 (stereo not drawn)	i
